Source: PubChem
Hits are enriched below; roughly 6.6% of the tested compounds scored in any of these assays.
MPTP block – inhibitors of mitochondrial permeability transition pore. isolated mouse mitochondria, Ca2+ swelling absorbance, 30 min. inhibition, % at 10 µM. 360,000 compounds, 1.4% hits;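 active = inhibition of 50% or more, scaled per plate between neutral and stimulator controls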
CSC inhib – blocks cancer stem cells; cancer stem cell-like cells viability, luminescence; inhibition, % at 7.5 µM; 300,000 compounds, 1.1% hits; in the data active = inhibition above about 75%; inconclusive = no clear call, values can overlap the other calls; tested in HMLE shEcad cells
Mdm2-MdmX inh – disrupts the human Mdm2-MdmX interaction. SaOS-2 split-luciferase Mdm2/MdmX complementation, luminescence. AID 485346. 330,000 compounds, 3% hits. inhibition, % at 8 µM. O15151+Q00987;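 active = inhibition of at least 50% at 8 µM in the primary screen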
Target sequence (O15151 whole entry, looked up): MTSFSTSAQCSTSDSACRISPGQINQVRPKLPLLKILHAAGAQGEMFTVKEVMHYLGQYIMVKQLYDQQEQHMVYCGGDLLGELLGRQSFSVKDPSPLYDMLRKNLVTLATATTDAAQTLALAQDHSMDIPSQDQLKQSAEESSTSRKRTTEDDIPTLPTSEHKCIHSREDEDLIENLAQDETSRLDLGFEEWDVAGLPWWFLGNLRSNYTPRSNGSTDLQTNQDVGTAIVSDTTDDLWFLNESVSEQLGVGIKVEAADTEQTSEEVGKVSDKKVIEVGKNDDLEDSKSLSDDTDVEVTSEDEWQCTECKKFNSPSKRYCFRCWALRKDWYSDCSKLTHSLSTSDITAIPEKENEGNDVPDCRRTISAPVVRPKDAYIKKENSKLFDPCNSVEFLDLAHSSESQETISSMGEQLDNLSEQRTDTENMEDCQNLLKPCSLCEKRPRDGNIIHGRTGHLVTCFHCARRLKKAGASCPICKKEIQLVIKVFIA
Target sequence (Q00987 whole entry, looked up): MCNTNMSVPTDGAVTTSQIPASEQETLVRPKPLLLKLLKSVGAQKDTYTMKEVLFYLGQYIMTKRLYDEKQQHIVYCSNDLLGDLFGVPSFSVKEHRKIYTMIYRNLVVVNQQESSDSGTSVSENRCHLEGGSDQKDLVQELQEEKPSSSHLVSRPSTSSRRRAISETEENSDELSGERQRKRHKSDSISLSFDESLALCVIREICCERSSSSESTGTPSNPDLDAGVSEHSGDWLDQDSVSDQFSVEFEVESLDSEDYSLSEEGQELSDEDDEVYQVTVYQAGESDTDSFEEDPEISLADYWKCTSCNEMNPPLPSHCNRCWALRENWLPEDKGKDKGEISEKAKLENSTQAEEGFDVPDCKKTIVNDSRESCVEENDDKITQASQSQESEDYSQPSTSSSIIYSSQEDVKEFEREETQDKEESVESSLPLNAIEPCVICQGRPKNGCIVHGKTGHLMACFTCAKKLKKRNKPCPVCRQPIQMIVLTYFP
Beta cell apopt – blocks beta cell apoptosis; 300,000 compounds, 0.8% hits; protection from apoptosis, % (test concentration not listed); INS-1E cytokine-induced death, ATP luminescence, 48 h; percent of positive-control rescue, neutral wells zero;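 active = Every replicate reaches about 75%, or at least half do and their mean reaches it too, limit read from the data; inconclusive = At least half of replicates reach the limit but their mean does not; inactive = Under half of replicates reach the limit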;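 also: higher means more ATP so stronger rescue from cytokine killing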
Gli-Sufu block – blocks Gli-Sufu signaling in a luciferase reporter. Sufu-KO-LIGHT fibroblasts, Gli luciferase reporter luminescence. inhibition, % at 5 µM. 340,000 compounds, 0.74% hits. AID 588413;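 active = inhibition above about 55%, limit read from the data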
NR3A LBD binder – NR3A (human) ligand-binding domain modulation; Tm shift relative to glycine control, % at 25 µM; NR3A LBD differential scanning fluorimetry, Tm shift; 0% = protein alone, 100% = glycine-bound protein; 340,000 compounds, 2.5% hits;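 active = melting temperature shift of at least 10% of the positive control shift, at one fixed dose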
A number is an active result; 0 = inactive; ? = inconclusive; - = no result given; + = active, no number.

SMILES | MPTP block | CSC inhib | Mdm2-MdmX inh | Beta cell apopt | Gli-Sufu block | NR3A LBD binder
Cc1ccc(C(=O)COC(=O)c2cccc([N+](=O)[O-])c2)s1 | 0 | 0 | 0 | 0 | 0 | 0
COc1ccc(NC(=O)c2ccc(COc3ccccc3Br)o2)cc1OC | 0 | 96 | 0 | 0 | 0 | 0
CN(CC(=O)Nc1ccc(F)cc1)C(=O)COc1ccccc1Cc1ccccc1 | 0 | 0 | 0 | 0 | 0 | 0
Cc1cc(NC(=O)c2ccc([N+](=O)[O-])cc2)n(C)n1 | 0 | 0 | 0 | 0 | 0 | 0
COC(=O)c1sccc1NC(=O)c1cccc(Cl)c1 | 0 | 0 | 0 | 0 | 0 | 0
Cc1cc(SCC(=O)Nc2ccc(O)cc2)n2nc(C)c(-c3ccccc3)c2n1 | 0 | 0 | 0 | 0 | 0 | 0
CC(=NNc1nc2ccccc2o1)c1cc2ccccc2cn1 | 0 | - | - | - | 91.6 | 0
Cc1cccc(C(=O)N/N=C/c2ccc(OC3CSC3)cc2)c1 | 0 | 76 | 0 | 0 | 0 | 0
CCCOc1ccc(NC(=O)CC2C(=O)N(Cc3ccccc3)C(=S)N2Cc2cccs2)cc1 (stereo unspecified) | 0 | 0 | 0 | 0 | 0 | 16
N#CCSc1ccccc1NC(=O)CN1C(=O)C(=O)N(Cc2ccccc2)C1=O | 0 | 0 | 0 | 0 | 0 | 0
COc1ccc(C2CC(c3ccc(Br)cc3)=NN2C(=S)Nc2ccccc2)cc1 (stereo unspecified) | 0 | 0 | 0 | 0 | 0 | 11
O=C(CCC(NC(=O)OCc1ccccc1)C(=O)OCc1ccccc1)NCC(=O)OCc1ccccc1 (stereo unspecified) | 0 | - | 0 | 0 | 0 | 11.9
COc1ccc(N2CC(C(=O)NC3CCSC3=O)CC2=O)cc1 (stereo unspecified) | 0 | 0 | 0 | 0 | 0 | 0
COc1ccc(Cl)cc1C(=O)Nc1ccc2c(c1)OCO2 | 0 | 0 | 0 | 0 | 0 | 28
COc1ccccc1N(CC(=O)NCCc1ccccc1)C(=O)CCC(=O)Nc1cc(C)ccn1 | 0 | 0 | 0 | 0 | 0 | 0
CCc1c(C)nc2cc(-c3ccc(OC)c(OC)c3)nn2c1N1CCC(C)CC1 | 0 | 0 | 0 | 0 | 0 | 0
COc1ccc(CNC(=O)C[C@H]2C[C@H](C(=O)N3CCCCC3)[C@@]3(C)c4[nH]c5ccc(Cl)cc5c4CCN3C2=O)cc1OC | 0 | - | 0 | - | 0 | 0
CC(Oc1cccc(Cl)c1)C(=O)Nc1cc(S(=O)(=O)N2CCOCC2)ccc1N1CCCCC1 (stereo unspecified) | 0 | 0 | 0 | 110 | 0 | 0
CCOC(=O)c1c(N)sc2c1CCC1C(=O)N(C3CCCCC3)C(=O)C21 (stereo unspecified) | 0 | 0 | 0 | 0 | 0 | 13
CCOc1ccc(NC(=O)CSc2nnc(C3CC3)n2C2CC2)cc1 | 0 | 0 | 0 | 0 | 0 | 0
COc1cc(/C=N/NC(=O)c2nc(-c3ccccc3)n(-c3ccccc3)n2)ccc1O | 0 | 0 | 0 | 0 | 0 | 0
CCCCCNCc1ccc(Cl)cc1 | 0 | - | 0 | 0 | 0 | 0
CCOc1ccc(OCc2cccc(C(=O)N3CCCC3)c2)cc1 | 0 | 0 | 0 | 0 | 0 | 0
CCNC(=S)Nc1ccc(C)c(Cl)c1 | 0 | 0 | 0 | 0 | 0 | 0
Cc1ccc(NS(=O)(=O)c2ccc(OCC(=O)Nc3cccc([N+](=O)[O-])c3)c(C)c2)cc1 | 0 | 0 | 0 | 0 | 0 | 25.6
SMILES | MPTP block | CSC inhib | Mdm2-MdmX inh | Beta cell apopt | Gli-Sufu block | NR3A LBD binder
CCN(CC)CCOC(=O)C(c1ccccc1)c1ccccc1 | 0 | 0 | 0 | 0 | 0 | 0
CCc1nc2ccccc2c(C(=O)O)c1C | 0 | 0 | 0 | 0 | 0 | 0
CCC(OC(=O)c1nsc(Cl)c1Cl)C(=O)NC(C)(C)CC (stereo unspecified) | 0 | 0 | 0 | 0 | 0 | 0
O=C1OCCN1C(=O)[C@H]1[C@H](c2ccc(Cl)cc2)C(c2ccc(F)cc2)=NN1c1ccc(Br)cc1 | 0 | - | 0 | - | 0 | 18.1
O=C(NN1C(=O)/C(=C/c2ccc(O)cc2)SC1=S)c1cccc(O)c1 | 0 | 0 | 0 | 0 | 0 | 0
COc1ccccc1NC(=O)c1cnc(SC)nc1 | 0 | - | 0 | - | 0 | 0
COc1ccc([C@@H]2CC(=O)[C@@H]3CN(S(=O)(=O)c4ccc(C)cc4)[C@H](c4cccc(Cl)c4)C[C@@H]3N2S(=O)(=O)c2ccccc2)cc1 | 0 | - | - | - | - | -
COc1ccc(Nc2nc(Cl)nc(Nc3ccc(OC)cc3)n2)cc1 | 0 | 0 | 0 | 0 | 0 | 16.8
O=C(NCC(c1ccco1)N1CCCC1)c1ccccc1Sc1ccc(C(F)(F)F)cc1[N+](=O)[O-] (stereo unspecified) | 0 | 0 | 0 | 0 | 0 | 0
Cc1cccc(C(=O)Oc2ccc(/C=N/NC(=O)c3ccccc3O)cc2)c1 | 0 | 0 | 0 | 0 | 0 | 19
CCOc1ccc(CNc2cccc(SC)c2)cc1 | 0 | 0 | 0 | 0 | 0 | 0
N#C/C(=C\c1c(Cl)cccc1Cl)c1nn(-c2ccccc2)c(-n2cccc2)c1C#N | 0 | 0 | 0 | 0 | 0 | 0
CCn1c(N2CCN(S(=O)(=O)c3ccc(F)cc3)CC2)nc2ccccc21 | 0 | 79.7 | 0 | 0 | 0 | 0
CCOC(=O)c1ccc(NC(=O)c2ccc(NS(C)(=O)=O)cc2)cc1 | 0 | 0 | 0 | 0 | 0 | 16
CCn1c(C(C)NC(=O)c2cccs2)n[nH]c1=S (stereo unspecified) | 0 | 0 | 0 | 0 | 0 | 10
CC(=O)NC(c1ccc(F)cc1)c1cccnc1 (stereo unspecified) | 0 | 0 | 0 | 0 | 0 | 0
COc1cc(CNc2ncnc3c2ncn3[C@H]2CN(Cc3ccc4c(c3)OCO4)C[C@@H](CO)O2)cc(OC)c1OC | 0 | - | - | - | - | -
COc1ccc(OCC(=O)NNC(=O)c2ccccc2OCc2c(C)noc2C)cc1 | 0 | 0 | 0 | - | 0 | 0
Cc1cccc(CN2[C@@H](CC(C)C)COCCS2(=O)=O)c1 | 0 | 0 | 0 | 0 | 0 | 0
C=CCn1c(=NC(=O)c2cc(-c3cccs3)nc3ccccc23)sc2cc(S(N)(=O)=O)ccc21 | 0 | 0 | 0 | 92.4 | 0 | 27.6
COc1cc([N+](=O)[O-])cc(/C=C2/SC(=S)N(Cc3ccccc3)C2=O)c1O | 0 | 92 | - | 0 | 0 | 0
Cc1ccc(C(=O)NCCCn2ccnc2)cc1[N+](=O)[O-] | 0 | 0 | 0 | 0 | 0 | 0
COc1ccc(Nc2nc(C)c3ccccc3n2)cc1 | 0 | 0 | 0 | 0 | 0 | 37.9
CCCS(=O)(=O)c1nc(S(=O)(=O)c2ccc(Cl)cc2)c(N2CCC(O)CC2)s1 | 0 | 0 | 0 | 0 | 0 | 0
O=C(NCc1ccco1)C1CC(O)CN1C(=O)Nc1ccccc1 (stereo unspecified) | 0 | 0 | 0 | 0 | 0 | 0
SMILES | MPTP block | CSC inhib | Mdm2-MdmX inh | Beta cell apopt | Gli-Sufu block | NR3A LBD binder
O=C(N/N=C/c1ccc[nH]1)c1ccc(O)cc1 | 0 | 0 | 0 | 0 | 0 | 0
COc1ccc(OC2C(=O)N(Cc3ccc4c(c3)OCO4)C2c2sccc2C)cc1 (stereo unspecified) | 0 | 117 | 0 | 0 | 0 | 0
COc1ccc(-n2c(=S)[nH]c3cc(C(=O)Nc4ccccc4OC)ccc3c2=O)cc1 | - | 0 | 0 | 76.6 | - | -
Cc1ccccc1Oc1nc(-c2ccccn2)nc2ccccc12 | 0 | 0 | 0 | 88 | 0 | 0
O=C(CSc1nc(C2CC2)nc2ccccc12)Nc1ccccc1 | 0 | 0 | 0 | 0 | 0 | 0
CCOc1ccc(C(=O)Nc2ccc(Cl)cn2)cc1Cl | 0 | 0 | 0 | 0 | 0 | 25
Cc1nn(Cc2ccc(C(=O)Nc3nccs3)cc2)c(C)c1Cl | 0 | 83.2 | 0 | 0 | 0 | 0
O=C(Nc1ccc(Cn2cccn2)cc1)c1ccc(COc2cccc(Br)c2)cc1 | 0 | 99 | 0 | 0 | 0 | 0
